Shiga toxin inh = inhibitors of Shiga toxin in Vero cells. Vero cells, Shiga toxin protein synthesis inhibition reporter. inhibition, % at 38.7 µM. hit rate 9.2% among 290,000; in the data active = inhibition mostly above about 28%, no sharp cut-off; inactive = mostly below about 43%; note: 0% is about no effect
Lassa entry inh = inhibitors of Lassa virus binding or cell entry | Potency, µM (doses to about 37.9 µM), for the others: at the highest dose activity change, negative = inhibition, most hits filed as inhibitors | Lassa virus pseudotype entry inhibition, cell reporter | hit rate 1.2% among 300,000; calls by dose curve; tested in HEK293 cells; note: potency is the fitted concentration of half-maximal effect; % is set by controls: 0 for no effect and ±100 for the full control effect; nearly all actives have a fitted effect of over 50% in size
CHX counter = counter-screen for Shiga toxin inhibitors: cycloheximide protein synthesis inhibition; cell reporter, cycloheximide protein synthesis inhibition counterscreen; max response, %; hit rate 12% among 300,000; in the data active = max response mostly above about 13%, no sharp cut-off; inactive = mostly below about 14%; note: read at 38.3 µM for the half of the compounds with a filed dose; 0% is about no effect
FMDV antiviral = foot and mouth disease virus antiviral activity; FMDV antiviral cell-based qHTS; Potency, µM (doses to about 57.9 µM), inactives show at the top dose activity change, negative = inhibition, most hits filed as inhibitors; hit rate 1.2% among 410,000; calls by dose curve; tested in HEK293T cells; note: read-out not given here; potency is the fitted concentration of half-maximal effect; % is set by controls: 0 for no effect and ±100 for the full control effect; nearly all actives have a fitted effect of over 45% in size
HCV inh = blocks hepatitis C virus; Huh7.5.1 HCVcc-Cre infection, luciferase reporter, 44 h; Potency, µM (doses to about 41.8 µM), for the others: at the top dose activity change, negative = inhibition, hits mostly inhibitors; hit rate 3.4% among 340,000; AID 651820; active = well fitted inhibition curve with a large enough effect; inconclusive = small, poorly fitted or top-dose-only effect, or another doubt; inactive = no such curve, though single readings can be large or run the other way; note: potency is the fitted concentration of half-maximal effect; % is set by controls: 0 for no effect and ±100 for the full control effect
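Antiviral activity was scored by luciferase reporter output from cells infected with HCVcc-Cre (~0.5 moi) in presence of compound, 44 h infection period, cells seeded 1,000/well 4 h prior.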
Marburg entry inh = Marburg virus entry inhibition. Marburg virus pseudotyped entry inhibition, cell reporter. Potency, µM (highest dose often 37.8 µM), without a hit: top-dose activity change, negative = inhibition, most hits filed as inhibitors. hit rate 1.8% among 300,000. AID 540276; calls by dose curve; tested in HEK293 cells; note: potency is the fitted concentration of half-maximal effect; % is set by controls: 0 for no effect and ±100 for the full control effect
Active calls of the source: *; ? = inconclusive; · = no result shown; [ ] = dose if it differs, or a comment. In the library only some 13% were active in any assay of this set; here they are far more common.

SMILES | Shiga toxin inh | Lassa entry inh | CHX counter | FMDV antiviral | HCV inh | Marburg entry inh
COC(=O)c1ccc(Oc2ccc(C(F)(F)F)cn2)cc1 | 45* | 5%[46.1 µM] | 28* | 7% | 3% | -25%[46.1 µM]
Cc1ccc(OCCNC(=O)c2cccc(Oc3ccc(C(F)(F)F)cc3[N+](=O)[O-])c2)cc1 | -8 | ? | 8 | ? | ? | 15%
N#CCc1ccc(OC(=O)c2cnccc2C(F)(F)F)cc1 | 3 | 23%[46.1 µM] | -4 | 18% | 17% | -11%[46.1 µM]
COc1ccc(NC(=O)/C(C#N)=C/c2ccc[nH]2)c(OC)c1 | -20 | · | 11 | 9% | -2% | ·
COc1ccccc1C(=O)N/N=C/c1ccc(Cl)s1 | 78* | -1% | 49* | 50% | 15% | 52%
COc1cccc(NC(=O)c2cccnn2)c1 | 18 | · | 21* | 23% | -2% | ·
CC(C)(C)C(=O)N1CCN(c2nc3ccccc3s2)CC1 | 76* | · | 57* | 16% | -29% | ·
COc1ccc(F)c(CN2CCCC(CNS(=O)(=O)c3cccc4cccnc34)C2)c1 (stereo unspecified) | 17 | ? | -3 | 9% | ? | ?
O/N=C\c1ccc(-c2ccccc2)o1 | 92* | 21% | 21* | 20% | ? | ?
NC(=O)c1oc2ccccc2c1NC(=O)c1ccc([N+](=O)[O-])o1 | 28* | ? | 15 | -7% | ? | ?
Cc1ccc(Cn2ccsc2=NC(=O)COC(=O)c2ccc(NC(=O)CC#N)cc2)cc1 | · | ? | · | 25µM* | ? | ?
Cc1cccc(-n2ncc3c(NCc4ccc5c(c4)OCO5)ncnc32)c1 | 97* | 2% | 18* | 2% | ? | 3%
CCC(=O)N1CCN(c2nc3ccc(Br)cc3s2)CC1 | 59* | · | 36* | -8% | -8% | ·
O=C(NN=Cc1ccc(N2CCOCC2)s1)c1ccc([N+](=O)[O-])cc1 | · | · | · | ? | 22µM* | ·
COc1cccc(CNc2ccc(N3CCCCC3)cc2)c1OC | 34* | ? | 30* | 23% | -12% | ?
C=CCC[C@@H](Cc1ccc(F)cc1)C(=O)OC[C@@H]1CCCN1C(=O)[C@@H](CC=C)CC(=O)N(CCO)Cc1ccccc1 | · | · | · | 0% | -28% | ·
CN(C)c1ccc(N=Nc2ccccc2C(=O)OCC(=O)N2CCCC2)cc1 | 11 | -1% | 2 | 13% | ? | -26%
CCc1ccc(NC(=O)C2CCN(C(=O)[C@@H]3Cc4ccccc4CN3)CC2)cc1 | 60* | ? | 34* | 17% | -1% | ?
CN1CCN(C(=O)c2cn(-c3ccccc3)nc2-c2cccs2)CC1 | -23 | · | 8 | 2% | -10% | ·
COc1cc(C)ccc1OCCOc1c(C)cccc1Cl | 57* | -1% | 24* | 39% | -12% | 10%
O=C(COC(=O)CCC(=O)N1CCOCC1)Nc1ccc(Br)cc1Br | · | ? | · | 11% | 24% | 19%
Clc1ccc(-c2csc(N/N=C/c3ccc4c(c3)OCO4)n2)cc1 | -14 | -11% | 2 | 15% | ? | -13%
COc1ccccc1OCc1ccc(C(=O)Nc2ccc(Cl)cn2)o1 | 30 | 3% | 12* | -13% | 0% | ?
Cc1ccc(S(=O)(=O)NCC(=O)N/N=C/c2ccc(Cl)cc2Cl)cc1 | -12 | 5% | -3 | -15% | 5% | -19%
COc1ccc(C(=O)O/N=C(\C)c2cnccn2)cc1 | 5 | -5% | 4 | 52% | 7% | -3%[46.1 µM]
SMILES | Shiga toxin inh | Lassa entry inh | CHX counter | FMDV antiviral | HCV inh | Marburg entry inh
O=C(NCCC1=CCCCC1)C1CCN(S(=O)(=O)c2ccccc2)CC1 | 10 | -1%[46.1 µM] | -1 | -6% | 8% | ?
Cc1ccc(NC(=O)c2oc3ccc(S(=O)(=O)N4CCCCCC4)cc3c2C)cc1Cl | · | -10%[46.1 µM] | · | ? | · | ·
COCCn1c(=NC(=O)c2cc(-c3cccs3)nc3ccccc23)sc2cc(S(N)(=O)=O)ccc21 | -1 | ? | 1 | -16% | 10µM* | 9.2µM*
Cc1csc(NC(=O)c2cccc(S(=O)(=O)N3CCN(C)CC3)c2)n1 | 21 | 12% | 5 | 6% | -18% | 10%[46.1 µM]
COc1ccc(C[C@H](N)C(=O)N[C@H]2[C@@H](O)[C@H](n3cnc4c(N(C)C)ncnc43)O[C@@H]2CO)cc1 | · | · | · | ? | 0.32µM* | ·
COc1nc(-c2ccccc2Cl)ccc1C#N | 8 | -7% | 9 | 0% | 11% | -4%
O=C(/C=C/c1ccccc1O)c1ccc(Cl)cc1 | 58* | · | 41* | 30% | -3% | ·

Screening results: PubChem BioAssay, National Center for Advancing Translational Sciences (NCATS)
